According to ChEMBL document CHEMBL4513216, “Probing the Open Global Health Chemical Diversity Library for Multistage-Active Starting Points for Next-Generation Antimalarials” (ACS Infect Dis, 2020):
About 8,600 (12%) of roughly 69,000 compounds showed an effect of 50% or more. What follows is part of a selection rich in strong results, with near analogues and random picks from the rest.

Each molecule was assayed on Plasmodium berghei (assay: Screen against P. berghei liver stage (PbLuc), transformed with Luciferase, at 10uM). Details: tested at 10 uM.
Format: functional, HepG2
Work on `COCCN1CCO[C@H]2CN(Cc3cc[nH]n3)C[C@H]21` yielded an INHIBITION of 40.3%. In the case of `c1cncc(CN2CCC3(CC2)CC(c2cccnc2)CO3)c1` (centres undefined), the INHIBITION is reported as -35%. Work on `Cc1nn(C)c(Cl)c1C1CCCN1C(=O)c1ccc[nH]1` (centres undefined) yielded an INHIBITION of 25.1%. In the case of `CCN(Cc1ccc(OC)c(F)c1)Cc1nc2c(cnn2C)c(=O)[nH]1`, the INHIBITION is reported as 11.6%. `C=C(C)COc1cccc(C(=O)NCCCc2nnn[nH]2)c1` gave an INHIBITION of 9.41%. With `CCc1nccn1CCC(=O)N1CCCC1c1ccc(F)cc1` (centres undefined) the INHIBITION was 29.4%. Molecule `COc1ccc(-n2nc(C(C)=O)c(C(C)=O)c2C)cc1Cl` has an INHIBITION of -7.27%. Work on `CCCn1nnnc1COc1cc(OC)ccc1C(=O)OC` yielded an INHIBITION of 18.4%. `CCSCCNc1nc2c(s1)c(C)nn2C` showed an INHIBITION of 25.8%. In the case of `CN(C)Cc1cc(=O)n2c(n1)CN(C(=O)c1ccc[nH]1)CCC2`, the INHIBITION is reported as 32.1%. In the case of `CCN(CC)S(=O)(=O)N1CCCC1c1cccc(Nc2ncc(C)s2)n1` (centres undefined), the INHIBITION is reported as 76.1%. Work on `Cc1ccnc(C2(C)CCCN2S(=O)(=O)c2c(C)noc2C)n1` (centres undefined) yielded an INHIBITION of 0.705%. Molecule `Cc1ncsc1CN1CC[C@H]2OCC[C@@]2(C(=O)NCC2CC2)C1` has an INHIBITION of 53.4%. In the case of `Cc1ccc(NC2CCN(C(=O)Cc3ccc(C)s3)CC2)nn1`, the INHIBITION is reported as 27.8%. For `Cc1csc(CN(C)C(C)C(=O)N2CCc3ccccc3C2)n1` (centres undefined), the INHIBITION was 38%. `CN(C)C(=O)N1CCOCC2(CCN(c3ccccn3)C2)C1` (centres undefined) showed an INHIBITION of -3.1%. In the case of `CCNC(=O)C1CCN(Cc2csc(-c3ccc(C)o3)n2)CC1`, the INHIBITION is reported as 20.2%. In the case of `CCNC(=O)Cc1ccc(NC(=O)NC(CC)c2ccncc2)cc1` (centres undefined), the INHIBITION is reported as 4.15%. With `CCn1ncc(Nc2[nH]cnc3nc(C)nc2-3)c1C` the INHIBITION was 9%. In the case of `Nc1ncccc1CN1CCCn2nc(CCC(=O)NC3CC3)cc2C1`, the INHIBITION is reported as 46.1%. `Cc1ccc(-c2nnc(SCC(=O)O)n2-c2ccc(C)cc2)cc1` was tested, and the INHIBITION was 33.5%. `CC(=O)N1CCCC1c1nnn2cc(-c3ccncc3)ccc12` (centres undefined) showed an INHIBITION of 61.9%. Molecule `O=C(NCC(CO)Cc1ccc(Cl)cc1)c1ccncc1F` (centres undefined) has an INHIBITION of -11.1%. `CC(C)(C)c1ncc(CNCC2CCCN2c2cccnn2)s1` (centres undefined) gave an INHIBITION of 31.3%. Work on `Cc1csc(NC(=O)CN2CCCC(Cn3nc(C)nc3C)C2)n1` (centres undefined) yielded an INHIBITION of 0.4%. Molecule `O=C(Nc1cnccn1)[C@H]1C[C@H]2OCC[C@H]2N(c2ncc(F)cn2)C1` has an INHIBITION of 60%. `CCCOCCNc1nc2c(s1)c(C)nn2C` was tested, and the INHIBITION was -18.6%. `CCNC(=O)NC(=O)CN1CCC(c2cccc(F)c2)C1` (centres undefined) gave an INHIBITION of 15.8%. `Cc1ccc(CN2CCc3c(C(=O)N(C)C)nn(C)c3C2)s1` showed an INHIBITION of 8.47%. `CCOc1cc(CN(C)CCC#N)ccc1OC(F)F` showed an INHIBITION of 64.1%. In the case of `COCC(=O)NCC[C@H]1CC(C)(C)Oc2ccc(OC)cc21`, the INHIBITION is reported as 1.11%. `Cc1ccc(C(=O)NCCC2CN(C3CCCC3)CCO2)c(C)c1` (centres undefined) gave an INHIBITION of 66.8%. Molecule `Cc1ccc(O)c(CNc2cccc(OCCF)c2)n1` has an INHIBITION of 9.91%. In the case of `CC(=O)N(C)C1CCN(c2ncc3c(n2)CCN3c2ccccc2)C1` (centres undefined), the INHIBITION is reported as 9.4%. For `Cc1ccc(OCC(O)CN2CCc3c(ncn3C3CC3)C2)cc1` (centres undefined), the INHIBITION was 58.5%. `Cc1csc(N2CCN(C3CCc4ccccc4C3)CC2)n1` (centres undefined) showed an INHIBITION of 53%. In the case of `Cc1nc(C)c(C(C)NCc2cnc(N3CCOCC3)nc2)s1` (centres undefined), the INHIBITION is reported as 43.5%. In the case of `Cc1csc2nc3n(c(=O)c12)CCN(C(=O)c1ccncc1)CC3`, the INHIBITION is reported as 56.9%. Work on `N#CC1(C(=O)N2CCN(Cc3cscn3)CC2)CCCCC1` yielded an INHIBITION of 25.6%. For `CCCS(=O)(=O)CCSc1cccc(C#N)c1`, the INHIBITION was 51.4%. Molecule `NC(=O)c1cn2cc(-c3ccccc3Cl)n(CC3CC3)c(=O)c2n1` has an INHIBITION of 5.46%. Molecule `Cc1cccc(CN2CCCn3c(nnc3CN3CCCC3=O)C2)n1` has an INHIBITION of 24.8%. Work on `CNC(=O)[C@@H](c1ccccc1F)N1CCC[C@H]1C(=O)NC1CC1` yielded an INHIBITION of 0.734%. For `O=C(Cc1c[nH]c(=O)[nH]c1=O)N1CCC2(CCC(=O)N(C3CC3)C2)CC1`, the INHIBITION was 58.2%. `Cn1cc(C2CCCN2Cc2csc(Cc3ccccc3)n2)cn1` (centres undefined) showed an INHIBITION of 35.9%. Work on `COCCn1c(-c2cccc(OC)c2)cnc1NC(=O)NC1CCCC1` yielded an INHIBITION of 13.5%. In the case of `Cn1cc(CN2CCn3cnc(COCC4CC4)c3C2)cn1`, the INHIBITION is reported as 5.63%. `CC(=O)N1CCN(CCNc2snc(Cl)c2C#N)CC1` showed an INHIBITION of -4.93%. `CNC(=O)C1(c2cnccn2)CCCN1C(=O)c1ccc(F)cc1` (centres undefined) gave an INHIBITION of 3.91%. In the case of `c1cc(CN2C[C@H](OCC3CCOCC3)[C@H]3COC[C@H]32)co1`, the INHIBITION is reported as 57.3%. With `COCCN(C)C[C@@H]1CCC[C@@H]2CN(Cc3ccc(OC)nc3)C[C@@H]21` the INHIBITION was 20.1%. Work on `NC(=O)NCC1CCCCN1Cc1nc(-c2ccco2)no1` (centres undefined) yielded an INHIBITION of -31.1%. With `CCC(O)CN1CCN(C(=O)c2cc3ccccc3n2CC)CC1` (centres undefined) the INHIBITION was 1.75%. For `Cn1nnnc1SCC1Cc2ccccc2O1` (centres undefined), the INHIBITION was 17.2%. In the case of `Cc1ncc(CNC(=O)NCc2c(F)cccc2OC(F)F)s1`, the INHIBITION is reported as 10.7%. Work on `CC(C)(C)C(=O)NCCn1ccc(-c2ccncc2)n1` yielded an INHIBITION of 11.9%. Molecule `CN(CC(=O)N1CCC(Oc2ccc(C(F)(F)F)cn2)CC1)S(C)(=O)=O` has an INHIBITION of -20.5%. For `CC(=O)N1N=C(c2cccs2)OC1C(=O)NCCc1cccc(Cl)c1` (centres undefined), the INHIBITION was 25.3%. For `CN1CCOC(CNCc2cccc(OCC(F)(F)F)c2)C1` (centres undefined), the INHIBITION was 21.7%. With `CSC1(CNC(=O)NC(C)c2ccc(F)cc2)CCOCC1` (centres undefined) the INHIBITION was 16.5%. With `O=C(NC1(c2nc(C3CC3)no2)CCCCC1)c1ccncc1` the INHIBITION was -3.19%. `Cc1cc(C(=O)N(C)C(C)CC(C)C)on1` (centres undefined) showed an INHIBITION of 20.9%. `Fc1ccc(-c2noc(CN3CCC(c4cc[nH]n4)CC3)n2)cc1` showed an INHIBITION of 34.6%. In the case of `CN1CCO[C@@H]2CN(C(=O)Cc3cccs3)CC[C@@H]2C1`, the INHIBITION is reported as 26.7%. `CCOCC1CC2(CCN(C(=O)c3ccc4ccccc4n3)CC2)CO1` (centres undefined) gave an INHIBITION of -33.9%. `COc1cccc(C2CCN2C(=O)c2cc(C(C)C)on2)c1` (centres undefined) was tested, and the INHIBITION was 55.5%. Work on `CCc1nnc2n1CCN(C(=O)c1ccnc(N(C)C)c1)C2` yielded an INHIBITION of 19.2%. `CC1CN(C)CCN1CC(=O)NCCOc1cccc(F)c1` (centres undefined) was tested, and the INHIBITION was 22.007%. Work on `c1coc(-c2noc(CN3CCc4cncnc4C3)n2)c1` yielded an INHIBITION of 26.43%.
